Assay results as given in PubChem BioAssay (NCATS).
Inconclusive results are not listed. Calls of active or inactive are those of the source. Unless noted, calls follow the shape of the dose curve; as a rule, active = well fitted curve in the direction sought with a large enough effect; inconclusive = small, poorly fitted or top-dose-only effect, or another doubt; inactive = no such curve, though single readings can be large; an effect the other way counts as inactive or inconclusive.

How the values were obtained:
[1] = target: Lysosomal acid glucosylceramidase (Homo sapiens) (UniProt P04062); experiment: Glucocerebrosidase-p2 (AID 348; in the data active = potency below about 10 µM; also: potency is read from the fitted curve at half-maximal effect); conditions: purified GBA, blue fluorogenic substrate, 40 min
Chain of Lysosomal acid glucosylceramidase (Homo sapiens) (P04062 whole entry, looked up): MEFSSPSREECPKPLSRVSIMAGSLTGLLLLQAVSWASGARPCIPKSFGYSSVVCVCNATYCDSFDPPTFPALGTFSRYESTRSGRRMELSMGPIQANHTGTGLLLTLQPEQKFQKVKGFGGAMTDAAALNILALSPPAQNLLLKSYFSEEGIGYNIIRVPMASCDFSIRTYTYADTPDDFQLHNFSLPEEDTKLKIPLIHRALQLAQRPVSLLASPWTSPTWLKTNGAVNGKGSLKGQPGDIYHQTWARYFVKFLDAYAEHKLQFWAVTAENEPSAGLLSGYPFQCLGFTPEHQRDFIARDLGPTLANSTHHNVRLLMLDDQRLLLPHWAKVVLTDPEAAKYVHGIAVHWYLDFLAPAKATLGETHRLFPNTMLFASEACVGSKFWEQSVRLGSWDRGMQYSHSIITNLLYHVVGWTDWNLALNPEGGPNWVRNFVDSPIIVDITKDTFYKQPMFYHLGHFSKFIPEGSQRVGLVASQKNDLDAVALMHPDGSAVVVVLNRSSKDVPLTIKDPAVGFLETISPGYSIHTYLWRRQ
Procedure, shortened: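 Normal human glucocerebrosidase (0.2 nM) with blue fluorogenic substrate (80 uM final) in citrate/phosphate pH 5.9 with 10mM sodium taurocholate, 0.01% tween-20; 40 min RT, NaOH/glycine stop; fluorescence Ex 365/Em 440; AC50 from a titration from 0.6 nM upwards.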

[2] = AP1 Signaling Pathway (AID 357; active = well fitted curve in either direction with a large enough effect, not every such curve was filed as active;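 also: ME-180 reporter cells stimulated with EGF at its EC50 level; % is scaled to controls: 0 for no effect and ±100 for the full control effect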); conditions: ME-180 AP-1-bla reporter, EGF-induced, beta-lactamase ratio, 5 h; at 7.69 µM (top of the series) unless noted
Procedure, shortened: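 Read-out was the 460nm/530nm emission ratio (excitation 405nm) after CCF4 loading for 2.5 hours at room temperature. Cells carried an AP-1-driven beta-lactamase reporter, were stimulated with EC50 EGF plus compound for 5 hours, and AC50 values came from titrations.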

[3] = target: Cytochrome P450 1A2 (Homo sapiens) (UniProt P05177); experiment: p450-cyp1a2 (AID 410; calls by dose curve; also: potency is read from the fitted curve at half-maximal effect); conditions: recombinant CYP1A2, luciferin-ME demethylation, luminescence; series mostly up to 57 µM
Chain of Cytochrome P450 1A2 (Homo sapiens) (P05177 whole entry, looked up): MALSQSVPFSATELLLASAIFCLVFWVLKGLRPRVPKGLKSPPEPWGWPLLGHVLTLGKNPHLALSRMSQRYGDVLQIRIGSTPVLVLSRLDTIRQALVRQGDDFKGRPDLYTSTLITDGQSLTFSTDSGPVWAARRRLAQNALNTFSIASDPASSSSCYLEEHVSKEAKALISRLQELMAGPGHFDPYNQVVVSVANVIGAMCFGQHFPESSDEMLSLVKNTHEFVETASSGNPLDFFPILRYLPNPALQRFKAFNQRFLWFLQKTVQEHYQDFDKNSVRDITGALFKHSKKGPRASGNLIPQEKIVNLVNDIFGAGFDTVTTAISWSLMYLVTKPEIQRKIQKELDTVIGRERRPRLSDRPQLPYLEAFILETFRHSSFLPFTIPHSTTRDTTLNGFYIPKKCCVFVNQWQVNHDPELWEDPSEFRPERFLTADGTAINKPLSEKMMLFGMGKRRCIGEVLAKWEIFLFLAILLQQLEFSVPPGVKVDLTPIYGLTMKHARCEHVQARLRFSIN
Procedure, shortened: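 O-Demethylation of luciferin 6' methyl ether by human CYP1A2 is monitored as luciferase luminescence. Substrate sits at Km (100uM); enzyme is 20nM. Values are scaled to 57 uM furafylline as maximal inhibition.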

[4] = NFAT Signaling Pathway (AID 444; active = well fitted curve in either direction with a large enough effect, not every such curve was filed as active;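 also: carbachol stimulus at about its EC50 of 1 µM final; % is scaled to controls: 0 for no effect and ±100 for the full control effect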); conditions: Jurkat NFAT-bla M1, carbachol, beta-lactamase ratio, 5 h; at 7.69 µM (top of the series) unless noted
Procedure, shortened: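 Read-out: CCF4 FRET ratio (460 nm/530 nm) after 1 h RT dye loading, used for %activity and AC50 from titration series. Cells: Jurkat NFAT-β-lactamase/M1 line, treated with compound plus 1 uM carbachol for 5 h, 37 °C.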

[5] = Stat Signaling Pathway (AID 446; active = well fitted curve in either direction with a large enough effect, not every such curve was filed as active;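 also: ME-180 cervical cancer cells given 40 pM IL-6 alongside compound; SIE-controlled beta-lactamase reporter measured as 460/530 nm FRET emission ratio; % is scaled to controls: 0 for no effect and ±100 for the full control effect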); conditions: ME-180 (cervical carcinoma) SIE beta-lactamase reporter, IL-6 stimulated, 5 h; at 7.69 µM (top of the series) unless noted
Procedure, shortened: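 Overnight-plated ME-180 cells bearing a STAT Inducible Element beta-lactamase reporter; 5 h co-exposure to compound and 40 pM IL-6; values normalized to 300 pM IL-6 and 125 nM JAK inhibitor controls.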

[6] = target: Glucocorticoid receptor (Homo sapiens) (UniProt P04150); experiment: GR-GFP Redistribution (AID 450;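 active = compounds whose dose series gives a full or clear partial fitted curve of increased nuclear translocation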; also: potency is read from the fitted curve at half-maximal effect); conditions: U2OS GR-GFP nuclear translocation, laser cytometry, 2 h
Chain of Glucocorticoid receptor (Homo sapiens) (P04150 whole entry, looked up, the tested form may be a part): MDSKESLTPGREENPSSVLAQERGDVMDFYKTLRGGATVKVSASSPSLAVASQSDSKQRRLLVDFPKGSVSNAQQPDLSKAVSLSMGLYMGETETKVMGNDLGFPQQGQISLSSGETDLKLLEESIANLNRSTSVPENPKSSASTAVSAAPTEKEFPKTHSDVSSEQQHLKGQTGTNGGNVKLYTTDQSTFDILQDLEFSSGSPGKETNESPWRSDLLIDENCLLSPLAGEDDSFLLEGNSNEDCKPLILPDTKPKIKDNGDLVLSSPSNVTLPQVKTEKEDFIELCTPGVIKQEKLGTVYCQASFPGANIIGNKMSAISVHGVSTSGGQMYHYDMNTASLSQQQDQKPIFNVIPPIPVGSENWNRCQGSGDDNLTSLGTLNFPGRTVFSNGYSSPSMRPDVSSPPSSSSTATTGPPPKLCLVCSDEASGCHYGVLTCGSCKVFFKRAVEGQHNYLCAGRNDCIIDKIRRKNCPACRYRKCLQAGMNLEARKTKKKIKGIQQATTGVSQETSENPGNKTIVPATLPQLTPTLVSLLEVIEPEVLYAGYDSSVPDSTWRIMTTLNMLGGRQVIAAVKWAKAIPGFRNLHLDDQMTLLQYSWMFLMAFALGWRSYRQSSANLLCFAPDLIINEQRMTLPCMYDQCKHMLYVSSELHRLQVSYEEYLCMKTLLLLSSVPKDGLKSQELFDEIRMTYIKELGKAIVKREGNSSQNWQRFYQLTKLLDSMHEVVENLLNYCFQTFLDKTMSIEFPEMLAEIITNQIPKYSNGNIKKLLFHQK

[7] = target: Glucocorticoid receptor (Homo sapiens) (UniProt P04150); experiment: GR-EFC Redistribution (AID 451; calls by dose curve; also: potency is read from the fitted curve at half-maximal effect); conditions: CHO-K1 GR-EFC translocation, beta-gal luminescence, 2 h
Procedure, shortened: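 Translocation of GR-ED fusion to nuclear EA restores b-gal, read by luminescence after 1 h room-temperature detection. Engineered CHO-K1 biosensor cells, 1,000/well, exposed 2 h at 37 C to titrations up to 46 uM final.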

[8] = target: Mitogen-activated protein kinase 10 (Mus musculus) (UniProt Q61831); experiment: JNK3 AlphaScreen Assay (AID 530; active = well fitted curve in either direction with a large enough effect, not every such curve was filed as active;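 also: kinase came from lysate of stimulated human HepG2 cells; signal reports phosphorylation of biotinylated GST-cJun 1-79 at Ser73 with 10 µM ATP; % is scaled to controls: 0 for no effect and ±100 for the full control effect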); conditions: JNK3 lysate, c-Jun phosphorylation; series mostly up to 57.1 µM
Procedure, shortened: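 qHTS titrations with 15 min compound pre-incubation before adding ATP (10 uM final). Read-out: AlphaScreen of Ser73-phosphorylated biotin-GST-cJun using HepG2 lysate JNK3 activated by IL-1β and TNFα.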

[9] = target: 3',5'-cyclic-AMP phosphodiesterase 4B (Homo sapiens) (UniProt Q07343); experiment: qHTS Assay for Inhibitors of PDE-IV (AID 607; active = well fitted activation curve with a large enough effect in the main read-out, with a control signal flat, not every such curve was filed as active; also: % of control where 0% means no effect); conditions: HEK293 ACTOne CNG channel cells, membrane potential fluorescence; series mostly up to 22.9 µM
Chain of 3',5'-cyclic-AMP phosphodiesterase 4B (Homo sapiens) (Q07343 whole entry, looked up): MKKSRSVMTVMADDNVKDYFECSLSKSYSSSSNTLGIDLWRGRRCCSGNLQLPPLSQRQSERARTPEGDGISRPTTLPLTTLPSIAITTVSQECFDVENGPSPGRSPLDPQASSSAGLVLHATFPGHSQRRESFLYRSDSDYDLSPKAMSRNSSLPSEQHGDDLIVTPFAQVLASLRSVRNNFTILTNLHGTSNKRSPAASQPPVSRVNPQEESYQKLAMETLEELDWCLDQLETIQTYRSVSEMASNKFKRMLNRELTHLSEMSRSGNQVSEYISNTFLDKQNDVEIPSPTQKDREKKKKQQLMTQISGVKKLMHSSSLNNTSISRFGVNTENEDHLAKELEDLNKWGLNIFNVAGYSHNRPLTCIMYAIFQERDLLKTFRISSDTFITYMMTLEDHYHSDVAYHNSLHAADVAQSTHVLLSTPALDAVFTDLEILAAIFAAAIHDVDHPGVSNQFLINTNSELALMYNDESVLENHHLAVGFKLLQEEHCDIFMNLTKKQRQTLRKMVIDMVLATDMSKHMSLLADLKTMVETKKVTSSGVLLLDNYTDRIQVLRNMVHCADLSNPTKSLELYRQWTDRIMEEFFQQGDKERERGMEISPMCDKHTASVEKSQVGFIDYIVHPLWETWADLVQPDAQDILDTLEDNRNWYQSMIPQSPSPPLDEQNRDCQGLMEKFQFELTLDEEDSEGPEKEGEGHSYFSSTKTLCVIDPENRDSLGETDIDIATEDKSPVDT
Procedure, shortened: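 Live HEK293 cells with a modified cyclic nucleotide-gated (CNG) channel report intracellular cAMP via membrane-potential dye fluorescence (ex 535/em 590 nm). Endogenous PDE-IV was targeted. Compounds were tested at up to 22.9 uM final; RO 20-1724 100 uM served as control.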

[10] = target: Cytochrome P450 3A4 (Homo sapiens) (UniProt P08684); experiment: qHTS Assay for Activators of Cytochrome P450 3A4 (AID 885); conditions: recombinant CYP3A4, Luciferin-PPXE luminescence, 60 min; series mostly up to 57.1 µM; also: nearly all actives have a fitted effect of over 65% in size
Chain of Cytochrome P450 3A4 (Homo sapiens) (P08684 whole entry, looked up): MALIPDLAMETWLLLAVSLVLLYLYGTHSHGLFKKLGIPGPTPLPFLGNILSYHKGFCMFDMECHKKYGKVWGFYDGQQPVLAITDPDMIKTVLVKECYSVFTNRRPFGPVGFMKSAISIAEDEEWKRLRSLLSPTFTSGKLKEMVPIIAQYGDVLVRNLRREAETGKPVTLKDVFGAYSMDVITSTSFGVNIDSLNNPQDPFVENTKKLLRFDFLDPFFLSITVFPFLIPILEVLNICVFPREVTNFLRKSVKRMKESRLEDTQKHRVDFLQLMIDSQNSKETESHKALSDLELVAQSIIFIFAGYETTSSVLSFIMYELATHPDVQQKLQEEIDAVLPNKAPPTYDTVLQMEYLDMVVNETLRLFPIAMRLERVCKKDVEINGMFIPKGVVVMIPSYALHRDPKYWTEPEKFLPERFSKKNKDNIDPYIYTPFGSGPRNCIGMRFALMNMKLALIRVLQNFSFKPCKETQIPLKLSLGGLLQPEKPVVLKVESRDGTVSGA
Procedure, shortened: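 Using 20nM recombinant human CYP3A4 in potassium phosphate (200mM), substrate Luciferin-PPXE at 25uM, luminescent luciferin detection followed a 60-min RT NADPH reaction; data scaled to 57 uM ketoconazole.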

[11] = target: Dual specificity protein kinase CLK4 (Homo sapiens) (UniProt Q9HAZ1); experiment: qHTS Assay for Inhibitors of CDC-like Kinase 4 (Kinase-Glo Assay) (AID 1770); conditions: recombinant Clk4, Kinase-Glo ATP depletion luminescence; series mostly up to 66.7 µM; also: nearly all actives have a fitted effect of over 65% in size; also: potency is read from the fitted curve at half-maximal effect
Chain of Dual specificity protein kinase CLK4 (Homo sapiens) (Q9HAZ1 whole entry, looked up): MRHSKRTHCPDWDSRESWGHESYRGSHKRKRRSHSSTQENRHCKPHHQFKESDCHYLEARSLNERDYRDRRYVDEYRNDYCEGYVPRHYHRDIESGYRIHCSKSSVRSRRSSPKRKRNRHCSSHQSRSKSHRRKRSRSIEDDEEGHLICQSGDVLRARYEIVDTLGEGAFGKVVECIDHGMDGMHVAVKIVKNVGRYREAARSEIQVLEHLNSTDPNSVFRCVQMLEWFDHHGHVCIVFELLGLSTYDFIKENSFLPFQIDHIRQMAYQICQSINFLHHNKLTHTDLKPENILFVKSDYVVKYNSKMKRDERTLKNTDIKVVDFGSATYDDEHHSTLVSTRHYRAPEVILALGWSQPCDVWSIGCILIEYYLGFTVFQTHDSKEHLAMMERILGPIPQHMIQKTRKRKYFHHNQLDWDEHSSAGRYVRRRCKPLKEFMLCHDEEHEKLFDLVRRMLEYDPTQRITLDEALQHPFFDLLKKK
Procedure, shortened: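 Recombinant human Clk4 (25 nM) phosphorylated RS repeat peptide (100 uM) with 1 uM ATP in Tris pH 7.5/MgCl2/EGTA/DTT/Triton buffer for 4.5 h at room temperature. Residual ATP was quantified by Kinase-Glo luciferase luminescence.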

[12] = target: Dual specificity protein kinase CLK4 (Homo sapiens) (UniProt Q9HAZ1); experiment: qHTS Assay for Inhibitors of CDC-like Kinase 4 (ADP-Glo Assay) (AID 1771); conditions: recombinant CLK4, ADP-Glo luminescence; series mostly up to 80 µM; also: nearly all actives have a fitted effect of over 70% in size; also: potency is read from the fitted curve at half-maximal effect
Procedure, shortened: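 Compounds are pin-transferred onto substrate mix (100 uM RS peptide, 1 uM ATP), then 25 nM Clk4 is added. After 1 hr at room temperature, ADP-Glo reagent runs 45 min, detection reagent 30 min, then luminescence is read.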

[13] = target: Dual specificity protein kinase CLK4 (Homo sapiens) (UniProt Q9HAZ1); experiment: qHTS Assay for Inhibitors of CDC-like Kinase 4 (ADP-FP Assay) (AID 1795); conditions: Transcreener ADP fluorescence polarization; series mostly up to 50 µM; also: nearly all actives have a fitted effect of over 60% in size; also: potency is read from the fitted curve at half-maximal effect
Procedure, shortened: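 Recombinant human Clk4 (6.25 nM) phosphorylated RS repeat peptide (100 uM) with 1 uM ATP in Tris pH 7.5/MgCl2/EGTA/DTT/Triton buffer for one hour. ADP was quantified by Transcreener competitive fluorescence polarization against an ADP calibration curve.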

[14] = target: Ubiquitin carboxyl-terminal hydrolase 1 (Homo sapiens) (UniProt O94782); experiment: Inhibitors of USP1/UAF1: Pilot qHTS (AID 504865); conditions: purified USP1/UAF1, Ub-rhodamine cleavage fluorescence; series mostly up to 54.9 µM;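 also: rhodamine fluorescence freed from ubiquitin-rhodamine substrate followed over time; top concentration of the series differs between compounds; % is scaled to controls: 0 for no effect and ±100 for the full control effect; nearly all actives have a fitted effect of over 35% in size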
Chain of Ubiquitin carboxyl-terminal hydrolase 1 (Homo sapiens) (O94782 whole entry, looked up): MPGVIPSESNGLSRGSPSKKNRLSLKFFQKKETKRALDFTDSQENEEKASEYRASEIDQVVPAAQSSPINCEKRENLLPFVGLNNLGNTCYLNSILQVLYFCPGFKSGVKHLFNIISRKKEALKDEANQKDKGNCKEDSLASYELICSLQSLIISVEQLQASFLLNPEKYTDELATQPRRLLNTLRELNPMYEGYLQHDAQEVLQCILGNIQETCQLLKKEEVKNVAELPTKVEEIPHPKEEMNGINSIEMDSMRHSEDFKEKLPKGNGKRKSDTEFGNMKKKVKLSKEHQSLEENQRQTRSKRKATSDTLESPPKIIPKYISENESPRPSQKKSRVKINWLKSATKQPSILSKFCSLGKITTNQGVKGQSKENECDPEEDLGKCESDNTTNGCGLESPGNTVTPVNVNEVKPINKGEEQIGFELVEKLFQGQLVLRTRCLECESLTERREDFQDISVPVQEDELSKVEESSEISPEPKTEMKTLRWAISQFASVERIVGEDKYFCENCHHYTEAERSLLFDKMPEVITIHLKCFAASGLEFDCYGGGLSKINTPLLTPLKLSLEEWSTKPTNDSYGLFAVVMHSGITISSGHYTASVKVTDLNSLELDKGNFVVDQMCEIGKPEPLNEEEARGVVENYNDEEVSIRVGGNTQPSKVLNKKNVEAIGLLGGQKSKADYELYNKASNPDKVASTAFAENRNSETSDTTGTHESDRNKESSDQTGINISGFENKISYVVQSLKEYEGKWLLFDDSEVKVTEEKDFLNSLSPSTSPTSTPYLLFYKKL
Procedure, shortened: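 USP1/UAF1 complex (1nM) preincubated with compound 15 min at room temperature, then Ub-Rho substrate (150nM final) added. Fluorescence read kinetically at 480/540 nm, 6 reads every 60 seconds. Buffer: 50mM HEPES pH 7.8, 0.5mM EDTA, 0.1 mg/ml BSA, 1mM TCEP, 0.01% Tween-20.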

[15] = Primary qHTS for small molecule stabilizers of the endoplasmic reticulum resident proteome: Secreted ER Calcium Modulated Protein (SERCaMP) assay (AID 1508630); conditions: SH-SY5Y GLuc-SERCaMP (Gaussia luciferase released on ER calcium loss) secretion, thapsigargin, luminescence; series mostly up to 38.4 µM; also: % is scaled to controls: 0 for no effect and ±100 for the full control effect
Procedure, shortened: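 The SH-SY5Y reporter protocol was run at 3 concentrations up to 38.3 uM (primary) or 11 concentrations (follow-up): 16 h compound, 100 nM thapsigargin for 4 h, then extracellular luciferase luminescence.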

[16] = target: Cytochrome P450 3A4 (Homo sapiens) (UniProt P08684); experiment: qHTS Assay for Inhibitors and Substrates of Cytochrome P450 3A4 (AID 884); conditions: recombinant CYP3A4, Luciferin-PPXE luminescence; series mostly up to 57.1 µM; also: potency is read from the fitted curve at half-maximal effect; nearly all actives have a fitted effect of over 50% in size
Procedure, shortened: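 Luminescent readout of luciferin produced by CYP3A4 (20 nM) dealkylation of Luciferin-PPXE, 25 uM (its KM). NADPH-driven reaction ran 60 min at RT after 10 min compound preincubation; data scaled to 57 uM ketoconazole as 100% inhibition.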

c1cncc(-c2ccc3ncnc(NC4CCNCC4)c3c2)c1
active: Potency [3] 12.6 µM | Potency [11] 14.1 µM | Potency [12] 15.8 µM | Potency [13] 12.6 µM
inactive: Potency [1] > 11.4 µM | activity change, negative = inhibition [2] 5.15% | activity change, negative = inhibition [4] 13.2% | activity, negative = inhibition [5] 3.6% | Potency [6] > 46 µM | Potency [7] > 46 µM | Potency [8] | Potency [9] | Potency [10] | Potency [14] | outcome [15]

CNc1nc(-c2ccccc2C)nc2ccccc12
active: Potency [1] 8.72 µM | Potency [3] 0.501 µM | Potency [11] 12.6 µM | Potency [12] 12.6 µM | Potency [13] 14.1 µM
inactive: activity change, negative = inhibition [2] 8.12% | activity change, negative = inhibition [4] 3.1% | activity, negative = inhibition [5] 9% | Potency [6] > 46 µM | Potency [7] > 46 µM | Potency [8] | Potency [9] | Potency [10] | Potency [14] | outcome [15]

CC(=O)NCCNc1ncncc1-c1ccccc1CN(C)C
active: Potency [3] 25.1 µM
inactive: Potency [1] > 11.4 µM | activity change, negative = inhibition [2] 1.84% | activity change, negative = inhibition [4] -2.17% | activity, negative = inhibition [5] 0.764% | Potency [6] > 46 µM | Potency [7] > 46 µM | Potency [8] | Potency [9] | Potency [10] | Potency [11] | Potency [12] | Potency [13] | Potency [14] | outcome [15]

c1cc(NC2CC2)nc(-c2ccoc2)n1
inactive: Potency [1] > 11.4 µM | activity change, negative = inhibition [2] -10.4% | activity change, negative = inhibition [4] -10.6% | activity, negative = inhibition [5] 14.4% | Potency [6] > 46 µM | Potency [7] > 46 µM | Potency [8] | Potency [9] | Potency [10] | Potency [11] | Potency [12] | Potency [13] | Potency [14] | outcome [15]
active: Potency [3] 0.251 µM | Potency [16] 5.01 µM

CNc1ccnc(-c2ccccc2C)n1
active: Potency [3] 5.01 µM
inactive: Potency [1] > 11.4 µM | activity change, negative = inhibition [2] 0.123% | activity change, negative = inhibition [4] 13% | activity, negative = inhibition [5] 6.43% | Potency [6] > 46 µM | Potency [7] > 46 µM | Potency [8] | Potency [9] | Potency [10] | Potency [11] | Potency [12] | Potency [13] | Potency [14] | outcome [15]

NC(=O)c1ccccc1-c1nc(-n2ccnc2)c2ccccc2n1
inactive: Potency [1] > 11.4 µM | activity change, negative = inhibition [2] 11.1% | activity change, negative = inhibition [4] -3.23% | activity, negative = inhibition [5] -1.41% | Potency [6] > 46 µM | Potency [7] > 46 µM | Potency [8] | Potency [9] | Potency [10] | Potency [11] | Potency [12] | Potency [13] | Potency [14] | outcome [15]
active: Potency [3] 2.51 µM
